In this experiment the target is FXR LBD (GAL4 fusion) (UniProt Q96RI1). Description: luciferase reporter transactivation, fold of solvent control; higher = stronger receptor activation. The note with it: HEK293T, exposure time: 24 h. Here is the method:
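HEK293T cells were transiently transfected with a GAL4-DBD fused to the ligand-binding domain of a human nuclear receptor (PPARα, PPARγ, PPARδ, FXR, LXRα, PXR, RARα or CAR), the GAL4-(UAS)5-TK firefly luciferase reporter and a Renilla luciferase normalisation plasmid. Cells were exposed to compound for 24 h in 0.5% DMSO. Firefly/Renilla luciferase was expressed as fold of the solvent control (=1). Values are the mean of 2-3 biological replicates; receptor agonists were used as positive controls.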

These results are taken from the supplement of paper PMC11402862.

The structures appear in SMILES notation.

FXR LBD (GAL4 fusion), sequence (Q96RI1 whole entry, looked up, the tested form may be a part): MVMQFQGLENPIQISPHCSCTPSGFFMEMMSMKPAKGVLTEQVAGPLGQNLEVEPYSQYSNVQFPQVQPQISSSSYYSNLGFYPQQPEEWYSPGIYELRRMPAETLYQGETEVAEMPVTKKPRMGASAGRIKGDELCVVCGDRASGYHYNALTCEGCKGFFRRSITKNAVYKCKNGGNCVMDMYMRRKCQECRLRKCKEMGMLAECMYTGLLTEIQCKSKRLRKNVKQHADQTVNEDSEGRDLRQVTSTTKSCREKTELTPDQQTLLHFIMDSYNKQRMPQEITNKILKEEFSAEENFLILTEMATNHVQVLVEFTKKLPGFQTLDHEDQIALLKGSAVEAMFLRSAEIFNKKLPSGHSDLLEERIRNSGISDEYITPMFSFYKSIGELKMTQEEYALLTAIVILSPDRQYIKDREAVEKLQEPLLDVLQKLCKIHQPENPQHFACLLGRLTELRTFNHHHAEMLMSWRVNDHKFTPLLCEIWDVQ

Turning to `O=C(O)C(F)(F)C(F)(F)F` [perfluoropropanoic acid], the luciferase reporter transactivation runs as follows: (concentration: 1 µM) 1.54; (concentration: 5 µM) 1.63; (concentration: 10 µM) 1.39; (concentration: 25 µM) 0.693; (concentration: 50 µM) 1.46; (concentration: 100 µM) 1.43. Also, the luciferase reporter transactivation runs as follows: (concentration: 250 µM) 1.27; (concentration: 500 µM) 1.62.
Regarding `NS(=O)(=O)C(F)(F)C(F)(F)C(F)(F)C(F)(F)C(F)(F)C(F)(F)C(F)(F)C(F)(F)F` [perfluorooctane sulfonamide], the luciferase reporter transactivation by setting is: (concentration: 1 µM) 0.705; (concentration: 2.5 µM) 0.788; (concentration: 5 µM) 1.1; (concentration: 10 µM) 0.752; (concentration: 100 µM) 1.01.
